PubChem BioAssay AID492998 (Southern Research Specialized Biocontainment Screening …, 2010)
The campaign covered roughly 2,300 compounds. About 550 (24%) were called active. These entries were drawn from the full list. Entries with a potency or affinity are not part of this list. Unmarked numbers belong to inactive results. How the calls were made is not given here.

Test: Vero E6 cell cytotoxicity, dose response, cytotoxicity control for non-replicating M. tuberculosis project, secondary assay (AID 492998);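 further: 100% = vehicle-treated cells and 0% = background wells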
Details: series mostly up to 20 µM; viability: at the top concentration

Compound	viability
COc1ccc(C(=O)Nc2nnc(C3=COCCO3)o2)cc1	87.2%
CCOc1ccc(-c2nnc(NC(=O)CCCOc3cccc(C)c3)o2)cc1	80.7%
COC(=O)c1ccc(OCC(=O)c2cccc(OC)c2)cc1	97.8%
N[C@@H](Cc1ccccc1)c1nnc(SC/C=C/c2ccccc2)o1	105%
CSCCC(=O)N1CCCC(N2CCN(c3cccc(C(F)(F)F)c3)CC2)C1 (stereo unspecified)	93.2%
COc1cccc(CN2CCC(N(CCc3ccccc3)Cc3ccccc3)CC2)c1OC	78.8%
Cc1cc2ccccc2n1CCNC(=O)C(C)(C)C	104%
O=C(COc1ccc(Nc2ccccc2)cc1)OCC(=O)N1CCCCC1	89.8%
CCc1nnc(NC(=O)c2cc3ccccc3oc2=O)s1	104%
CC(C)c1nnc(NC(=O)c2sc3ccccc3c2Cl)s1	92.5%
O=C(Nc1sc2c(c1C(=O)O)CCCC2)c1ccc(F)cc1	75.2%
O=C(c1ccc([N+](=O)[O-])o1)N1CCc2ccccc2C1	83%
CC(C)Cn1c(N)c(C(=O)COC(=O)c2ccc([N+](=O)[O-])o2)c(=O)n(C)c1=O	90.9%
O=C(Nc1sc2c(c1C(=O)O)CCCCC2)c1ccccc1F	75.1%
COC(=O)c1sc(NC(=O)c2ccc([N+](=O)[O-])o2)c(C#N)c1C	73%
COc1ccc(COc2cccc(C=O)c2)cc1	95.5%
CCc1ccccc1NC(=O)C1COc2ccccc2O1 (stereo unspecified)	118%
O=C(OCc1cccc(F)c1)c1ccc2c(=O)n3c(nc2c1)CCC3	95.5%
Cc1c(Cl)cccc1NC(=O)C(=O)NNC(=O)c1ccccc1F	83.8%
COc1cccc(N2C(=O)NC(=O)/C(=C/c3ccc([N+](=O)[O-])s3)C2=O)c1	101%
c1ccc2sc(SCc3ccc(-c4nnco4)cc3)nc2c1	97.1%
Oc1c(Br)cc(Br)cc1/C=N/c1nccs1	98.2%
C/C(=N\NC(=O)c1nn(C)cc1Cl)c1ccncc1	112%
CC(=O)c1ccc(OC(=O)c2ccc(-n3nc(C)cc3C)cc2)cc1	95.6%
Cc1cc(N2CCC(C)CC2)nc(-n2nc(C)cc2C)n1	72.8%
CCOc1ccc(NC(=O)Cn2sc3nc(C)cc(C)c3c2=O)cc1	86.1%

Compound	viability
CCOc1ccc(OCC(=O)Nc2ccc(OC)cc2)cc1	95.9%
CC1(C)OC(c2ccccc2)=C/C(=C\C=N\NC(=O)c2ccncc2)O1	91.2%
COc1ccc(N2CCN(CC(=O)NC(=O)NC(C)(C)C)CC2)cc1	94.7%
CN(C(=O)COC(=O)c1ccc([N+](=O)[O-])cc1Cl)C1CCCCC1	102%
O=C(N/N=C/c1ccc[nH]1)c1ccc(Cl)cc1	99.1%
Cc1ccc(O)c(C(=O)c2cc(C#N)c(=O)n(-c3nccs3)c2)c1	70.9%
O=C(CC1CCCC1)OCn1nnc2ccccc2c1=O	102%
COc1ccc(-n2c3c(cc(C(=O)NNc4ccccc4)c2=O)C(=O)CC(C)(C)C3)cc1	102%
CCOC(=O)Cc1ccc(NCc2ccc(Cl)cc2)cc1	93.4%
CCOC(=O)C1(O)CC(C)=NN1C(=O)c1cccc(Br)c1 (stereo unspecified)	104%
CCOC(=O)c1c(C)nc2c3ccccc3ccn12	106%
CCOC(=O)Cc1cc(=O)n2[nH]cc(-c3ccc(Cl)cc3)c2n1	94.1%
CCOc1ccc(NC(=O)CCc2ccc(C)o2)cc1	111%
CC(C)(C)NC(=O)C(=O)NNC(=O)COc1ccc(Br)cc1	95.2%
O=C(COC(=O)c1cccc(C(F)(F)F)c1)NCc1ccccc1	98.9%
CCOC(=O)COc1ccc2c(c1)c(C(=O)OCC)c(C)n2CC	95.5%
CCCCN1CCC(O)(c2ccccc2)C(C(=O)c2ccccc2)C1 (stereo unspecified)	79.3%
CCOc1c(OC(C)=O)ccc(/C=C2\N=C(SCC)SC2=O)c1[N+](=O)[O-]	101%
O=Cc1ccc(OC2OCCOC2Oc2ccc(C=O)cc2)cc1 (stereo unspecified)	108%
Cc1cc2nc(CSc3ccc(Cl)cc3)cc(=O)n2[nH]1	99%
COc1cccc2cc(-c3nc4ccccc4o3)c(=O)oc12	92.9%
CS(=O)(=O)Cc1nc2ccccc2oc1=O	79.7%
O=C(CCN1CCN(C/C=C/c2ccccc2)CC1)Nc1ccc(Cl)cc1	87.6%
Cc1ccc(-c2nnc(COC(=O)c3cccs3)o2)cc1	102%
CCOC(=O)C(=NCCOC)NNc1cc(Cl)ccc1Cl	106%
O=C(COc1ccccc1)NCCSCc1ccc(Cl)cc1	97.8%

Compound	viability
Cc1cccc(OCC(O)Cn2c(=N)n(Cc3ccccc3)c3ccccc32)c1 (stereo unspecified)	75%
OC(COc1ccc2ccccc2c1Br)Cn1ccnc1 (stereo unspecified)	89.5%
OC(COc1ccccc1Cl)CN1CCN(CC(O)COc2ccccc2Cl)CC1 (stereo unspecified)	85.3%
CC(=O)n1cc(/C=C2/N=C(c3ccccc3)OC2=O)c2ccccc21	98.1%
COc1cc(C(=O)ON=C2C=C(C)C(=O)C(C)=C2)cc(OC)c1OC	86.3%
CCOCC(=O)Nc1ccc(C)c(Cl)c1	106%
Cc1cc(NC(=O)COC(=O)COc2ccc(C(=O)c3ccccc3)cc2)no1	95.8%
O=C(O)c1ccc(NCc2ccc(Br)cc2)cc1	105%
CC(=O)Nc1ccc(NC(=O)[C@@H]2CCCC[C@@H]2C(=O)O)cc1	100%
O=C(COc1ccc2ccccc2c1)N1CCCC1	89%
Nc1c(Cl)cc(Cl)cc1C(=O)OCC(=O)N1CCCC1	78.2%
CCOC(=O)c1ccc(-c2ccc(C(=O)Nc3cccnc3)o2)cc1	88.4%
CCC(C)NCCOc1ccc(C(C)(C)c2ccccc2)cc1 (stereo unspecified)	79.9%
CCOC(=O)C1CCCN(Cc2ccc(OCc3ccccc3)cc2)C1 (stereo unspecified)	96.5%
CN=C1S/C(=C\c2ccc(OCC(=O)OC)c(OC)c2)C(=O)N1C	82%
CC(C)CSc1nnc2c3ccccc3n(C)c2n1	85.3%
CC(C)[C@@H]1CC[C@@H](C)C[C@H]1OC(=O)C[n+]1cc(-c2ccc(Cl)cc2)n2c1CCCCC2	100%
COc1ccc(NC(=O)c2cc3ccccc3o2)cc1	90.1%
CCCn1nnnc1NCc1ccc(C(C)C)cc1	97.6%
CCc1nonc1NC(=O)COc1ccc(Cl)c(C)c1	101%
O=C1/C(=C/c2ccccn2)COc2ccccc21	78.1%
Cn1nnc(NC(=O)COc2ccc(C3CCCCC3)cc2)n1	110%
O=C(Oc1ccccc1)c1ccc(COC(=O)c2cnccn2)cc1	94.8%
O=C(NCc1ccc(F)cc1)c1cnccn1	98.9%
